# Peg3 prom inh: inhibitors of Peg3 promoter. HeLa PEG-Prom luciferase reporter, luminescence, overnight. inhibition, % at 20 µM. actives 1.7% (n = 360,000). AID 588405;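 active means inhibition of at least 50% at 20 µM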
# LGR2 antag: inhibitors of bursicon-induced Drosophila LGR2 receptor cAMP signaling | HEK293 LGR2, CRE-luciferase, bursicon-stimulated, 4 h | inhibition, % at 9.99 µM | actives 0.35% (n = 380,000) | AID 720647;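 active means drop in luminescence signal, shown as inhibition above about 50% in the replicate tests, limit read from the data, passing the limit was not always enough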;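 further: agonist challenge used bursicon conditioned medium at about half maximal strength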
# KKLEB cytotox: counter-screen for CF NF-kB inhibitors: cytotoxicity; KKLEB CF airway cells viability, ATPlite luminescence, overnight; active compounds read low; cells stimulated with P. aeruginosa culture filtrate; activity change (cytotoxicity), % at 5 µM; actives 0.36% (n = 360,000); AID 602141;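 active means corrected activity change at or below -50% at 5 µM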
# Mdm2 MdmX PPI: disrupts the human Mdm2-MdmX interaction | AID 485346 | actives 3% (n = 330,000) | SaOS-2 split-luciferase Mdm2/MdmX complementation, luminescence | inhibition, % at 8 µM | O15151+Q00987;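 active means inhibition of at least 50% at 8 µM in the primary screen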
# CF NFkB block: cystic fibrosis NF-kB activation inhibition; KKLEB NF-kB-GFP reporter, PAF-induced, GFP fluorescence overnight; inhibition, % at 5 µM; actives 0.86% (n = 360,000);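 active means at least 50% inhibition at 5 µM, scaled per plate between neutral and stimulator controls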;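 further: PAF is a Pseudomonas aeruginosa culture filtrate used as stimulus; plate controls were PAF-stimulated DMSO wells for no effect and unstimulated DMSO wells for full effect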
# HSP90 refold inh: blocks HSP90-mediated luciferase refolding in reticulocyte lysate; Rabbit reticulocyte lysate, luciferase refolding luminescence, 3 h; inhibition, % at 5.6 µM; actives 0.91% (n = 290,000);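 active means inhibition above the screen-wide mean plus 3 SD, computed separately per campaign, cut at about 16% in these data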;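 further: 0% = DMSO wells and 100% = 60 µM geldanamycin wells; inhibitors lower the luminescence because luciferase stays unfolded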
# Mdm2 MdmX conf: human Mdm2/MdmX binding inhibition, confirmed; shares compounds with Mdm2 MdmX PPI; luminescent assay; inhibition, % at 8 µM; actives 55% (n = 10,000); AID 489028; in the data active means inhibition above about 40%
# Full FLuc ctr: full-length luciferase inhibition in Mdm2/MdmX counter-screen. shares compounds with Mdm2 MdmX PPI. SaOS-2 full-length luciferase counterscreen, luminescence. inhibition, % at 8 µM. actives 77% (n = 6,200). AID 504607;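 active means mean inhibition at 8 µM reaching about 37%, which flags the compound as non-specific, limit read from the data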;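 further: p53-null SaOS-2 cells with luciferase driven by a doxycycline-inducible promoter; compound on cells about two nights before reading with doxycycline added after day one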
# * = called active by the depositor; · = no result given. This is a sample that favours compounds with a hit; in the whole collection about 3.6% have one here.
SMILES,Peg3 prom inh,LGR2 antag,KKLEB cytotox,Mdm2 MdmX PPI,CF NFkB block,HSP90 refold inh,Mdm2 MdmX conf,others
C[C@H]1CN([C@@H](C)CO)C(=O)c2cc(C#CC3(O)CCCC3)cnc2O[C@@H]1CN(C)Cc1ccccn1,·,-7,·,·,·,·,·,
Fc1ccc(Nc2nc(N3CCOCC3)c3ccccc3n2)cc1,11,·,-20,52*,4,·,29,
O=C(Nc1nc(-c2ccccc2)cs1)c1ccc2c(c1)S(=O)(=O)c1ccccc1C2=O,25,2,-57*,74*,50,4,4,
O=C(C[C@H]1C=C[C@H](NC(=O)C2CCC2)[C@@H](CO)O1)Nc1nccs1,·,-5,·,·,·,·,·,
CCCN1C[C@H](C)[C@H](OC)CN(C)C(=O)c2ccc(NC(=O)Nc3ccccc3F)cc2OC[C@@H]1C,·,-12,·,·,·,·,·,
Cc1cccc(NC(=O)CSc2nc3c([nH]c4ccccc43)c(=O)n2C)c1,32,18,-15,65*,-17,-1,1,
C[C@@H]1CN([C@H](C)CO)C(=O)c2cccc(N(C)C)c2O[C@H]1CN(C)Cc1ccc(C(=O)Nc2ccccc2N)cc1,·,-22,·,·,·,·,·,
Clc1ccc2nc(N3CCNCC3)nc(-c3ccccc3)c2c1,101*,·,-29,64*,26,1,21,
CC1=CC(=O)C(C(C)C)=C/C1=N\OC(=O)c1cccc2nc(C)oc12,3,18,-2,53*,7,4,20,
Cc1nc(N2CCN(C(=O)c3cnccn3)CC2)c2c3c(sc2n1)CC(C(C)(C)C)CC3 (stereo unspecified),-17,-9,5,70*,-1,-2,34,
Clc1cccc(OCCN2CCN(CCOc3cccc(Cl)c3)CC2)c1,35,7,-19,69*,8,3,35,
C[C@@H]1CN([C@H](C)CO)C(=O)c2cccc(NS(C)(=O)=O)c2O[C@@H]1CN(C)Cc1ccncc1,·,-2,·,·,·,·,·,
CCc1nc(N=C(N)N)nc2ccccc12,·,·,·,59*,·,0,15,
C[C@H]1CN([C@@H](C)CO)C(=O)c2cc(-c3ccc(C#N)cc3)cnc2O[C@@H]1CN(C)C(=O)CN(C)C,·,9,·,·,·,·,·,
CC(C)CC(=O)c1c(O)c(C=O)c(O)c2c1O[C@@]1(C)[C@@H](C2)C[C@H]2C[C@@H]1C2(C)C,40,-9,-26,59*,46,·,-3,
COc1ccccc1S(=O)(=O)N[C@H]1CC[C@@H](CCn2cc(C3CCCC3)nn2)O[C@@H]1CO,·,-19,·,·,·,·,·,
Cc1cc(C2CCCCC2)n(O)c(=O)c1,51*,6,-16,74*,20,·,58*,Full FLuc ctr=32
CC(C)Cn1c(N)c(C(=O)COC(=O)c2cc(C(F)(F)F)nc3ccccc23)c(=O)n(C)c1=O,·,14,·,27,·,-4,·,
CCCN1[C@@H]2c3ccc(-c4ccncc4)c(=O)n3C[C@H]1[C@H](CO)[C@H]2C(=O)NCC1CC1,·,14,·,·,·,·,·,
C[C@H]1CN([C@@H](C)CO)C(=O)c2cc(NC(=O)CCCN(C)C)ccc2O[C@H]1CN(C)S(=O)(=O)c1ccccc1,·,-5,·,·,·,·,·,
COc1ccc2c3c(n(C)c2c1)[C@@H](CO)N(Cc1ccccc1Cl)CC31CN(C(C)=O)C1,·,-22,·,·,·,·,·,
N=c1c(S(=O)(=O)c2ccc(Cl)cc2)cc2c(=O)n3ccccc3nc2n1CCc1ccccc1,3,-7,-47,63*,-41,1,37,Full FLuc ctr=25
COC(=O)C1=C(C)N(Cc2ccccc2)C(=NCCc2c[nH]c3ccccc23)N[C@H]1c1cccc(F)c1,102*,23,-23,98*,24,·,51*,Full FLuc ctr=56*
Fc1ccc(-c2nc3n(n2)Cc2ccccc2-3)cc1,-154,·,-8,-102,-29,8,·,
COc1cccc(S(=O)(=O)Nc2ccc3c(c2)[C@@H]2C[C@@H](CC(=O)O)O[C@H](CO)[C@@H]2O3)c1,·,6,·,·,·,·,·,
SMILES,Peg3 prom inh,LGR2 antag,KKLEB cytotox,Mdm2 MdmX PPI,CF NFkB block,HSP90 refold inh,Mdm2 MdmX conf,others
O=C(COc1ccc(Oc2ccccc2)cc1)NCc1cn2ccccc2n1,12,3,-11,56*,14,-2,57*,Full FLuc ctr=73*
Cc1cc(C(C#N)c2ccc(Cl)cc2)c(Cl)cc1NC(=O)c1cc(I)cc(I)c1O (stereo unspecified),44,·,-12,54*,62*,·,12,
COc1ccc(-c2nn(C)c(=O)c3ccccc23)cc1NS(C)(=O)=O,-9,·,-10,68*,-20,-2,27,
Cc1[nH]c2c(ccc3ccccc32)c1C1C(CCN)C1(C)C (stereo unspecified),100*,·,-25,61*,5,3,40*,Full FLuc ctr=77*
CN1[C@@H]2Cn3c(ccc(-c4cccc(F)c4)c3=O)[C@H]1[C@@H](C(=O)NCc1ccccc1)[C@@H]2CO,·,3,·,·,·,·,·,
COCC(=O)Nc1ccc2c(c1)C(=O)N(C)C[C@@H](OC)[C@@H](C)CN(CC1CCCCC1)[C@H](C)CO2,·,-1,·,·,·,·,·,
O=C(Nc1cccc(Cl)c1)N[C@H]1CC[C@@H](CCNC(=O)C2CCCC2)O[C@H]1CO,·,21,·,·,·,·,·,
O=C(Nc1ccc2oc(=O)ccc2c1)c1ccc(-c2ccccc2[N+](=O)[O-])o1,18,5,-6,62*,4,7,-8,
O=C(c1ccccc1F)N1CC[C@@H]2[C@H](CO)Nc3ccc(-c4ccc(F)cc4)cc3[C@@H]21,·,16,·,·,·,·,·,
O=S(=O)(c1ccc(F)cc1)N1CCCCN2[C@H](CO)[C@H](c3ccc(-c4ccccc4)cc3)[C@H]2C1,·,16,·,·,·,·,·,
COc1ccc(/C=C2\CN(Cc3ccccc3)C/C(=C\c3ccc(OC)cc3OC)C2=O)c(OC)c1,45,·,-1,67*,4,11,60*,Full FLuc ctr=63*
C[C@@H]1CN([C@@H](C)CO)C(=O)c2cc(NC(=O)Nc3ccccc3)ccc2O[C@H]1CN(C)C(=O)Nc1ccc2c(c1)OCO2,·,2,·,·,·,·,·,
C[C@H]1CN([C@@H](C)CO)C(=O)c2cccc(NC(=O)Nc3ccc(F)cc3)c2O[C@@H]1CN(C)C,·,5,·,·,·,·,·,
CCN(CC)c1ccc(/C=N/NC(=O)c2ccccn2)cc1,-149,9,-20,-75,7,13,·,

# Bioassay records: PubChem BioAssay, several laboratories
